Assays:
Conditions in all cases: concentration: 1 μM, replicates: in singlicate; n = 1
[1] = system: FGFR1
[2] = system: FGFR2
[3] = system: FGFR3
[4] = system: FGFR4
[5] = system: FGR
[6] = system: FLT1
[7] = system: FLT3-autoinhibited
[8] = system: FLT3
[9] = system: FLT4
[10] = system: FRK
[11] = system: FYN
[12] = system: GAK
[13] = system: T1, GCN2(Kin.Dom.2,S808G)
T1 construct: gene EIF2AK4

[14] = system: GRK1
[15] = system: T2, GRK2
T2 construct: gene ADRBK1

[16] = system: T3, GRK3
T3 construct: gene ADRBK2

[17] = system: GRK4
[18] = system: GRK7
[19] = system: GSK3A
[20] = system: GSK3B
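Further: KINOMEscan kinase panel screen.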

Row | Compound | %Inh [1] | %Inh [2] | %Inh [3] | %Inh [4] | %Inh [5] | %Inh [6] | %Inh [7] | %Inh [8] | %Inh [9] | %Inh [10] | %Inh [11] | %Inh [12] | %Inh [13] | %Inh [14] | %Inh [15] | %Inh [16] | %Inh [17] | %Inh [18] | %Inh [19] | %Inh [20]
1 | Cn1cc(-c2ccc3c(c2)CCN3C(=O)Cc2cc(F)cc(C(F)(F)F)c2)c2c(N)ncnc21 [GSK2635225] | 26% | 0% | 11% | 33% | 35% | 39% | 13% | 90% | 30% | 18% | 41% | 21% | 2% | 0% | 0% | 0% | 3% | 0% | 8% | 2%
2 | CC(C)c1nc(-c2ccc(F)c(NS(=O)(=O)c3c(F)cccc3F)c2)c(-c2ccnc(Nc3ccc(N4CCOCC4)nc3)n2)s1 [GSK1804250] | 24% | 11% | 8% | 0% | 97.7% | 88% | 0% | 12% | 97.3% | 89% | 95.9% | 92.1% | 100% | 0% | 6% | 7% | 9% | 0% | 40% | 23%
3 | Cc1cccc(Nc2nc(NCCN)ncc2C(N)=O)c1 [GSK1292139] | 0% | 0% | 0% | 0% | 49% | 7% | 15% | 13% | 0% | 0% | 48% | 65% | 41% | 0% | 0% | 0% | 15% | 0% | 6% | 11%
4 | CN(c1ccc2c(c1)nc(NCc1ccccc1)n2C)c1ccnc(Nc2ccc(CS(C)(=O)=O)cc2)n1.Cl [GW811603] | 100% | 27% | 0% | 0% | 33% | 96.9% | 58% | 98.8% | 99.9% | 86% | 69% | 0% | 0% | 0% | 35% | 8% | 33% | 16% | 0% | 0%

— article PMC5540273 (PLoS ONE, 2017)
